Screening data from PubChem BioAssay.
Sampled rows, rich in hits. Any-hit rate of the full collection: about 6.5%.
FMDV antiviral = antivirals against foot and mouth disease virus; FMDV antiviral cell-based qHTS; Potency, µM (series often up to 57.9 µM), for inactives: at the top dose activity change, negative = inhibition, hits mostly inhibitors; 410,000 compounds, 1.2% hits; AID 1159524; calls by dose curve; tested in HEK293T cells; note: read-out not given here; potency is the fitted concentration of half-maximal effect; nearly all actives have a fitted effect of over 45% in size
LASV entry inh = inhibitors of Lassa virus binding or cell entry; AID 540256; Lassa virus pseudotype entry inhibition, cell reporter; Potency, µM (doses to about 37.9 µM), inactives show top-dose activity change, negative = inhibition, hits mostly inhibitors; 300,000 compounds, 1.2% hits; calls by dose curve; tested in HEK293 cells; note: potency is the fitted concentration of half-maximal effect; nearly all actives have a fitted effect of over 50% in size
VACV Venus inh = inhibitors of vaccinia virus (Venus reporter); Vaccinia virus Venus reporter expression, fluorescence; Potency, µM (top dose mostly 36.5 µM), for the others: at the highest dose activity change, negative = inhibition, most hits filed as inhibitors; 330,000 compounds, 0.46% hits; calls by dose curve; tested in A549 cells; note: potency is the fitted concentration of half-maximal effect; nearly all actives have a fitted effect of over 30% in size
HCMV inh = human cytomegalovirus inhibition. HFF cells, HCMV-luciferase reporter, 72 h; stronger effect = lower value. activity change, negative = inhibition, % at 57.5 µM. 410,000 compounds, 4.5% hits. AID 1259415; in the data active = activity change below about -60%; inconclusive = no clear call, values can overlap the other calls; inactive = above about -39%
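Inhibition of viral replication was scored as loss of reporter luminescence in HFFs infected with HCMV-luciferase (MOI 1 PFU/cell) for 72 h; compounds tested at 2 doses, normalized to buffer and Salinomycin controls.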
Marburg entry inh = Marburg virus entry inhibition. Potency, µM (highest dose often 37.8 µM), for inactives: at the top dose activity change, negative = inhibition, actives largely listed as inhibitors. 300,000 compounds, 1.8% hits. Marburg virus pseudotyped entry inhibition, cell reporter; calls by dose curve; tested in HEK293 cells; note: potency is the fitted concentration of half-maximal effect
VACV mCherry inh = vaccinia inhibition (mCherry reporter). Vaccinia virus mCherry reporter infection, fluorescence. Potency, µM (titrated, usually from 36.5 µM), for the others: at the highest dose activity change, negative = inhibition, usual class: inhibitors. 310,000 compounds, 0.63% hits; calls by dose curve; tested in A549 cells; note: potency is the fitted concentration of half-maximal effect; nearly all actives have a fitted effect of over 35% in size
Numbers without * were called inactive; i = inactive; ? = inconclusive; / = no result given; + = active, no number; ! = not confirmed by another sample; [ ] = another dose, or the depositor's remark. % is set by controls: 0 for no effect and ±100 for the full control effect.

SMILES | FMDV antiviral | LASV entry inh | VACV Venus inh | HCMV inh | Marburg entry inh | VACV mCherry inh
Cc1ccc(-c2[nH]ncc2CNC(C)c2ccccc2)cc1 (centres undefined) | / | / | -20% | / | / | -9%
CCn1nnnc1NC(=O)c1cc(Cl)c(OC)c(Cl)c1 | -14% | -3%[46.1 µM] | -19% | -63* | -5%[46.1 µM] | i
Cc1nc2ccc(NS(=O)(=O)c3ccc(F)c(C)c3)cc2[nH]1 | -10% | / | / | -60* | / | /
CC1=Nn2c(nnc2-c2ccc(F)cc2)SC1 | 9% | 8% | / | 36 | 11% | /
CCOc1ccc(/C=N/Nc2ccc(Cl)nn2)c(O)c1 | 16% | 12% | ? | -82* | 2%[46.1 µM] | ?
O=C(c1cc(COc2ccc(F)cc2Cl)on1)N1CCCC(c2ccccc2)C1 (centres undefined) | -25% | ? | -11% | -37 | ? | -6%
COc1ccc(NS(=O)(=O)c2c(F)cccc2F)cc1S(=O)(=O)N1CCOCC1 | 37% | 10% | 2% | 11 | 24% | -12%
S=c1[nH]nc(C2CC2c2ccc(Cl)cc2)n1-c1ccc(Cl)cc1 (centres undefined) | -12% | 16µM* | ? | 25 | -21% | -27%
COc1ccc(CC(=O)Nc2cccc(/C(C)=N/NC(=O)c3cccc([N+](=O)[O-])c3)c2)cc1 | -24% | 11µM* | -16% | -27 | ? | -4%
Cc1ccccc1NC(=O)c1ccc([N+](=O)[O-])o1 | -30% | -18% | -20% | -13 | ? | -27%
Cc1cc(/C=C2/SC(=S)N(c3cccc(Cl)c3)C2=O)c(C)n1-c1cccnc1 | ? | ? | ? | -93* | ? | ?
CCn1c2ccccc2c2cc(/C=C3/C=Cc4ccccc43)ccc21 | / | / | -21% | / | / | -8%
CCN(Cc1ccccc1)S(=O)(=O)c1ccc(C(=O)N(CCCN(C)C)c2nc3cc4c(cc3s2)OCCO4)cc1 | ? | ? | ? | -34 | ? | -27%
CCOc1cc(/C=N/Nc2cccc(C(=O)O)c2)ccc1OC(=O)c1ccccc1 | 4µM* | ? | -7% | 64 | ? | -12%
CCCCN(CCCNC(=O)c1cc(Nc2ccc(OC)cc2)nc2ccccc12)Cc1ccccc1 | -3% | 26%[46.1 µM] | -24% | -71* | 8%[46.1 µM] | -21%
Cc1ccc(-n2c(SCC(=O)NCc3ccco3)nc3sc4c(c3c2=O)CC(C)(C)SC4)cc1 | 10% | ? | -15% | -11 | -3% | -3%
c1ccc(CCc2cccnc2)cc1 | 5% | -1% | -8% | -4 | 9% | -11%
CC(=O)Nc1ccc(S(=O)(=O)N2CCCCC2c2cccnc2)cc1 (centres undefined) | -21% | -2% | / | -15 | 8% | /
Nc1cccc(/C=C2\C=Cc3ccccc32)c1 | / | / | -12% | / | / | -13%
CCNC(=O)Cn1c(-c2cccs2)cc2ccccc21 | -7% | 0%[46.1 µM] | -2% | -6 | / | 7%
COC(=O)c1c(C)[nH]c(O)c1C=Nc1ccc(C(C)C)cc1 | 20% | -2% | 16% | 148 | -12% | 1%
CN(C)c1ccc(N/C(=N\S(=O)(=O)c2cccs2)c2ccccc2)cc1 | 42% | / | / | -68* | 1% | /
CSc1cccc(NC(C)C(=O)NCc2ccccc2)c1 (centres undefined) | -3% | -5% | -7% | -65* | -26%[46.1 µM] | -17%
CCn1ncc(/C=C/C(=O)Nc2c(C)nn(Cc3ccc(Cl)cc3Cl)c2C)c1C | -28% | ? | -28% | -103* | ? | -17%
Cc1ccc(CN(Cc2cccn2-c2nnc(N3CCCC3=O)s2)C(=O)Nc2cc(C)cc(C)c2)cc1 | -9% | / | -1% | 16 | 11%[46.1 µM] | -8%
SMILES | FMDV antiviral | LASV entry inh | VACV Venus inh | HCMV inh | Marburg entry inh | VACV mCherry inh
C=CC1=C2C=C(C3CC3)N(CCN3CCOCC3)C=C2C(=O)C(C)(OC(=O)c2ccco2)C1=O (centres undefined) | / | / | / | / | 16%[14.2 µM] | /
COC(=O)C1=C(C)NC(=O)CC1c1ccccc1 (centres undefined) | -5% | 9% | -3% | 0 | -2% | /
CC(=O)Nc1ccc(N2C(C(C)=O)=NN(c3ccc(Cl)cc3)C2c2sccc2C)cc1 (centres undefined) | ? | ? | / | 10 | 21µM* | /
C[C@H]1CC2[C@@H]3CCC4=CC(=O)C=C[C@]4(C)[C@@]3(F)[C@@H](O)C[C@]2(C)[C@@]1(O)C(=O)CO (some centres undefined) | / | / | / | / | -3% | /
CNC(=S)N/N=C/c1cn(CCOc2cccc(OC)c2)c2ccccc12 | -5% | ? | ? | 202 | ? | 4µM*
CCC(CC)C(=O)N(C)c1c(C)nc2c(OCCOc3ccc(F)cc3)cccn12 | ? | / | -21% | -92* | / | -3%
COc1ccc(C(=O)COC(=O)c2cc(-c3ccccc3)nc3c(C)cccc23)cc1 | -9% | -11%[46.1 µM] | 0% | -5 | / | -8%
Cc1cc(Cl)ccc1NC(=O)C1CCN(c2nnc(-n3c(C)ccc3C)s2)CC1 | -18% | ? | -5% | -11 | -10%[46.1 µM] | -9%
CCc1nn(CCCC(=O)NCc2ccc(OC(C)C)cc2)c(=O)c2cc3occc3n12 | -32% | 18%[46.1 µM] | ? | ? | ? | -13%
O=c1nc(/C=C/c2cc([N+](=O)[O-])ccc2Cl)cc(C(F)(F)F)[nH]1 | 0% | -17% | / | -68* | -30% | /
COc1cccc(N2C(=O)C(CC(=O)Nc3ccc(Cl)cc3)N(Cc3ccc4c(c3)OCO4)C2=O)c1 (centres undefined) | 47% | ? | -20% | -21 | ? | -9%
Cc1ccc(C(=O)N2CCN(C3c4cccc5cccc(c45)C3NS(=O)(=O)c3ccccc3)CC2)cc1 (centres undefined) | -30% | 13µM* | -29% | -18 | 11µM* | /
CC(C)CC(=O)NC(=S)N1CCN(c2ccc([N+](=O)[O-])cc2Cl)CC1 | -24% | 1% | / | -67* | -3% | /
CCC1CN(CCNC(=O)C(C)(C)O)Cc2cc(OC)ccc2O1 (centres undefined) | -7% | / | 0% | / | / | -13%
O=C(c1sc2ccccc2c1Cl)N1CCN(c2ncccn2)CC1 | ? | 8% | / | -63* | 4% | /
CCOc1ccc(/C=C/C(=O)Nc2sc3c(c2C(=O)OC)C(C(=O)OC)CC3)cc1 (centres undefined) | ? | ? | -4%[7.34 µM] | 30 | / | -7%[7.34 µM]
CN(C(=O)CCc1nc(-c2ccccc2F)no1)c1ccc(Cl)cc1 | -22% | -2%[46.1 µM] | -9% | -8 | 0%[46.1 µM] | -4%
CN(C)CCNc1ncnc2c1sc1nc(-c3ccccc3)c3c(c12)CCCC3 | ? | ? | 10µM* | -68* | 10µM* | ?
COc1ccc(C(=O)Nc2ccccc2C(=O)N/N=C/c2ccccn2)cc1OC | ? | 10µM* | ? | -109* | ? | ?
COc1ccc(-c2nn3ncccc3c2-c2ccnc(Nc3ccc4c(c3)OCCO4)n2)cc1 | / | 16µM* | / | / | / | /
Cc1csc(CN(C)C(=O)CC2C(=O)NCCN2Cc2ccc(Cl)c(F)c2)n1 (centres undefined) | -2% | / | / | + | / | /
CC1=CC(C)(C)n2c(O)c(N=NC(N)=S)c3cc(C)cc1c32 | -24% | 14% | / | -68* | 14% | /
CCCN1C(=O)c2ccccc2NC1c1ccc(OC)cc1OC (centres undefined) | / | 5% | -9% | 53 | -7% | -2%
CN(C)CCCCOc1ccc(F)cc1 | -6% | 6% | -4% | -7 | 0%[46.1 µM] | i
O=C(NCc1cccs1)C1CCN(c2ccc(S(=O)(=O)N3CCOCC3)cc2Cl)CC1 | -12% | ? | -29% | -86* | 1.1µM*! | i
Cc1ccc2c(c1)C(=O)C(=O)N2CC1COc2ccccc2O1 (centres undefined) | -8% | -22%[46.1 µM] | -16% | -67* | ? | -14%
O=C(NCc1ccccc1)c1ccc(S(=O)(=O)N2CCCCCC2)cc1 | -8% | / | -12% | -13 | / | -11%
Nc1nc(N)c2[nH]cnc2n1 | -17% | / | -23% | / | / | -19%
COc1ccc(C2C(O)C(c3c[nH]c4ccccc34)=NN2C(=O)CCl)cc1 (centres undefined) | 18µM* | ? | ? | -104* | 3.2µM* | ?
